Outcome and AC50 data for twelve compounds are collected here from PubChem BioAssay (EPA / NIEHS).

SMILES strings stand for the structures. Where “and” joins values, the source holds several entries; their conditions need not be identical. Equal values may be shown once. Inconclusive results are not listed. Where a structure was tested more than once in an assay, its records may differ in their call. Calls of active or inactive are those of the source. Rule for the calls: active = hit-call score of the fitted dose curve at least 0.9, where 1 is the maximum; inconclusive = response in the unintended direction; inactive = score below 0.9.

The test can be described thus: CCTE_Shafer_MEA_dev_bursting_electrodes_number: CCTE's Neural Network Formation Assay for Number of Bursting Electrodes, Shafer Lab (AID 2284043). As for the experimental part: CCTE_Shafer_MEA_dev assay is conducted using Axion Biosystems 48 well microelectrode array (MEA) plates and Maestro recording system. Each well of the MEA plate contains a grid of 16 microelectrodes embedded in the culture surface. Electrically active cells, such as neurons, can be cultured over the electrodes, and electrical activity in these cells can be recorded extracellularly. The spontaneous firing of neurons is captured from each electrode on a microsecond timescale providing both temporally and spatially precise data. […] The CCTE_Shafer_MEA_dev assay uses primary cultures of rat cortical neurons. Recordings are made on days post-plating 5, 7, 9 and 12. As these cultures mature over time, neural networks develop functional activity and form cohesive networks in which electrical activity can be highly coordinated. CCTE_Shafer_MEA_dev_bursting_electrodes_number is 1 of 19 assay components of the CCTE_Shafer_MEA_dev assay. It measures the number of electrodes in a well with a burst rate of at least 1 burst (temporally-clustered group of action potential firing) every 2 minutes during a recording in a microelectrode array (MEA) using Axion Biosystems Maestro 768 channel amplifier with the AxIS adaptive spike detector. To collapse across multiple recordings made on days post-plating 5, 7, 9 and 12, the trapezoidal area-under-the-curve of the component is calculated.Data from the assay component CCTE_Shafer_MEA_dev_bursting_electrodes_number was analyzed into 1 assay endpoint. This assay endpoint, CCTE_Shafer_MEA_dev_bursting_electrodes_number, was analyzed in the negative analysis fitting direction relative to DMSO as the negative control and baseline of activity. Using a type of functional reporter, gain or loss-of-signal activity can be used to understand electrical activity.
On the day prior to culture, each well was coated thoroughly with 150 uL of 0.05% polyethyleneimine (PEI, Sigma Cat P3143) in 50 mM HEPES (Sigma Cat H7523) at a pH of 8. The plate was incubated at 37C for one hour. PEI was rinsed out with 500 uL of sterile water three times. Plates were stored at 4C until the day of culture. This culture was plated at a seeding density of 1.5 x 10^5 cells/well on a 48-well MEA plate, prepared as described above. Cells were administered via a 25 uL media/laminin ([…]; Sigma Cat L2020-1MG) drop directly onto the microelectrode array, as adding the cells with the laminin results in better attachment than pre-coating with laminin. After 2 hours, an additional 475 uL of cortical media was added and the cells returned to the incubator. Exposure starts at day 0 of plating and is continued over twelve days of network development until the experiment is terminated. Cells are fed with fresh medium on DIV 5 and 9, following the recordings on those days. The entire volume of media in the well is exchanged and any vehicle or compound treatment is renewed. Complete details are found in OP-NHEERL/ISTD/SBB/TJS/2015-03-r0 (available on request, email shafer.tim@epa.gov). Measurement of the electrical activity is non-invasive, and recordings can be made from the same plate over multiple different days of the culture. In cortical neurons, this allows for the measurement of extracellular action potentials over the period during which networks form in the MEA plate.
On to `CCN(CC)C(=O)c1cccc(C)c1`, for which the result was inactive.

A word on the AC50: it is the midpoint of the concentration-response curve, whichever way the signal moves. On to `CC(C)(c1ccc(O)cc1)c1ccc(O)cc1`, for which the AC50 is 9.89 µM (active) and 15 µM (active); the call was inactive.

In the case of `CCCCC(CC)CN1C(=O)C2C3C=CC(C3)C2C1=O` (centres undefined), the AC50 is 4.86 µM (active).

Consider `CCCCOCCOCCOCc1cc2c(cc1CCC)OCO2`, for which the AC50 is 15.9 µM (active).

In the case of `C#CCOC(=O)[C@@H](C)Oc1ccc(Oc2ncc(Cl)cc2F)cc1`, the outcome was inactive.

Turning to `OB(O)O`, the compound was classed as inactive.

As for `CC1(C)C(C=C(Cl)Cl)C1C(=O)OCc1cccc(Oc2ccccc2)c1` (centres undefined), the AC50 was 24.4 µM (active) and 10.1 µM (active).

Turning to `S=C(S)NCCNC(=S)S.[Mn+2].[S-]C([S-])=NCCN=C([S-])[S-].[Zn+2]`, the AC50 is 7.52 µM (active) and the result was inactive.

Consider `COCCO`, for which the compound was classed as inactive.

For the compound `Cc1nn(C)c(Oc2ccccc2)c1C=NOCc1ccc(C(=O)OC(C)(C)C)cc1`, the AC50 was 0.00163 µM (active).

For `Oc1ccc(C(c2ccc(O)cc2)C(Cl)(Cl)Cl)cc1`, the half-maximal activity concentration (AC50) was 10 µM (active).

Turning to `CCCN(CCC)C(=O)SCC`, the call was inactive.
